# Pol eta inh = DNA polymerase eta (human) inhibition; Q9Y253; recombinant Pol eta, fluorescent DNA replication assay; Potency, µM (series often up to 114 µM), for inactives: at the highest dose activity change, negative = inhibition, hits mostly inhibitors; 390,000 tested, 1.2% active; AID 588591; also: % is scaled to controls: 0 for no effect and ±100 for the full control effect
#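 Pol eta (10 nM) was preincubated with compounds for 15 min at room temperature, after which fluorescent replication substrate (50 nM final) was added to start the reaction. Fluorescence was read kinetically at 0 and 10 min.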
# POLI inh = DNA polymerase iota (human) inhibition. Q9UNA4. Pol iota fluorescent replication assay, 10 min. Potency, µM (series often up to 115 µM), for inactives: at the top dose activity, negative = inhibition, most hits filed as inhibitors. 390,000 tested, 1% active
#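 Pol iota at 10 nM preincubated 15 min with compounds at room temperature; reaction started with fluorescent substrate, 50 nM final. Fluorescence read kinetically at 0 and 10 min; buffer-only wells as negative control.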
# WRN inhibitor = blocks human WRN helicase | Q14191 | WRN helicase unwinding, fluorescent forked duplex, kinetic | Potency, µM (titrated, usually from 114 µM), for inactives: top-dose activity change, negative = inhibition, actives largely listed as inhibitors | 360,000 tested, 0.46% active; also: % is scaled to controls: 0 for no effect and ±100 for the full control effect; nearly all actives have a fitted effect of over 55% in size
#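 Screening of the MLSMR collection measured strand separation of a quenched forked DNA duplex (100 nM) by 20 nM WRN with 2 mM ATP, all final. Compounds were preincubated with enzyme 15 min at room temperature.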
# Pol beta inh = inhibitors of human DNA polymerase beta; P06746; 340,000 tested, 1.3% active; Pol beta primer extension/strand displacement, fluorescence kinetic; Potency, µM (doses to about 114 µM), without a hit: at the highest dose activity change, negative = inhibition, actives largely listed as inhibitors; also: % is scaled to controls: 0 for no effect and ±100 for the full control effect
#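 Human Pol beta at 10 nM; strand-displacement substrate 50 nM final. Compound exposure 15 min at room temperature before start, reaction 10 min at room temperature.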
# FEN1 inh = blocks human flap endonuclease 1; AID 588795; Potency, µM (top dose mostly 114 µM), for inactives: at the highest dose activity change, negative = inhibition, hits mostly inhibitors; Recombinant FEN1 flap cleavage, fluorescence, 15 min; 390,000 tested, 0.35% active; also: % is scaled to controls: 0 for no effect and ±100 for the full control effect; nearly all actives have a fitted effect of over 65% in size
#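 Steps: FEN1 (10 nM) dispensed; compound added by pin tool; 15 min at room temperature; substrate added to 50 nM final; reads at 0 min and 15 min; data normalized and fitted (four-parameter Hill).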
# POLK inh = inhibitors of human DNA polymerase kappa | Potency, µM (doses to about 107 µM), without a hit: at the top dose activity, negative = inhibition, most hits filed as inhibitors | 400,000 tested, 0.53% active | Q9UBT6 | purified Pol kappa, fluorescent DNA synthesis assay, 10 min; also: % is scaled to controls: 0 for no effect and ±100 for the full control effect
#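 Activity was followed as the change in fluorescence between reads at 0 and 10 min after starting the reaction with 50 nM substrate. Beforehand, 10 nM polymerase had been preincubated with compound for 15 min at room temperature.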
# Active calls of the source: *; ? = inconclusive; nt = no result given; ! = not confirmed by another sample; [ ] = remark or other dose. Hits are enriched below; roughly 2.4% of the tested compounds scored in any of these assays. Calls follow the shape of the dose curve; as a rule, active = well fitted curve in the direction sought with a large enough effect; inconclusive = small, poorly fitted or top-dose-only effect, or another doubt; inactive = no such curve, though single readings can be large; an effect the other way counts as inactive or inconclusive. Potency is read from the fitted curve at half-maximal effect.
SMILES,Pol eta inh,POLI inh,WRN inhibitor,Pol beta inh,FEN1 inh,POLK inh
O=C(COC(=O)c1ccc(Br)o1)NCc1ccc2c(c1)OCO2,-6%,7%,-1%,nt,-1%,-8%
CNc1ccc(/C=C/c2ccccc2)cc1,nt,-6%,nt,nt,-8%,-20%
CC(=O)Nc1cccc(-c2nc3ccc(NC(C)=O)cc3[nH]2)c1,?,?,-9%,45µM*,?,?
CCc1ccc(NC(=O)C(=O)NCCc2sc(-c3ccc(OC)c(OC)c3)nc2C)cc1,-17%,24%,nt,23%,1%,0%[60.1 µM]
COc1ccc(N=Cc2ccc(N(CCC#N)CCC#N)cc2)cc1,?,23%,3%,nt,-2%,-8%
N#Cc1nccnc1S(=O)(=O)c1cccs1,-10%,148%,50µM*,-6%,4%,-4%
Cc1ccc2nc(-c3ccc(C)c(NC(=O)COc4ccccc4Cl)c3)oc2c1,nt,29%,nt,nt,2%,12%
O=C(Nc1ccc2nc(-c3ccco3)c(-c3ccco3)nc2c1)N1CCCCCC1,10µM*,3.2µM*,13µM*,2.2µM*,50µM*,7.1µM*
Nc1c(N2CCOCC2)cc(Cl)c2nonc12,-5%,3.5µM*,-14%,-1%,-2%,-1%
CCCCOc1ccc(-c2nnn(CC(=O)NCc3ccco3)n2)cc1,2%,?,-9%,17%,3%,-8%
CC(=O)c1c(C)oc2c(Br)cc(NS(=O)(=O)c3ccc(Br)cc3)cc12,-25%,79µM*,nt,?,13%,-3%[60.1 µM]
CCCC(CCC)C(=O)NC1CC(=O)N(c2ccc3c(c2)OCCO3)C1 (stereo not drawn),-1%,21%,nt,32%,-8%,-6%[60.1 µM]
N#CC(C#N)=Cc1ccc(-c2ccc(S(=O)(=O)N=C(N)N)cc2)o1,20µM*,?,-42%,7%,-7%,-19%
CC(NS(=O)(=O)c1ccccc1)C(=O)NCc1ccco1 (stereo not drawn),?,40µM*,-10%[11.6 µM],?,9%,?
CN(C)c1ccc(CNC(=O)c2ccc3nc(Cc4ccccc4)oc3c2)cc1,-11%,28µM*,nt,0%,1%,-12%[60.1 µM]
COc1ccc(-c2ccc(C3C4C=CCCC4(C)C(=O)N3Cc3ccccc3)c(F)c2)cc1 (stereo not drawn),nt,-20%,nt,nt,7%,16%
Cc1c(NS(=O)(=O)c2cc(C(=O)NCCN(C)C)ccc2Cl)c(=O)n(-c2ccccc2)n1C,-26%,?,-17%,45µM*,-10%,?
CC(=O)C1=C(c2ccc(Br)cc2)C(=O)c2ccccc2C1=O,-5%,3.5µM*,?,19%,-23%,?
CCn1c(SCC(=O)Nc2ccc(F)cc2)nnc1C1CC1,2%,8%,5%,7%,9%,-14%
O=C(O)c1ccc(Cl)c(S(=O)(=O)N(Cc2ccccc2)c2ccccc2)c1,-16%,18%,-5%,-1%,3%,-9%
COc1ccc(NC(=O)/C=C/c2ccc(Br)o2)cn1,50µM*,16µM*,?,11µM*,-24%,79µM*
O=C(NCCc1ccccc1)c1nccc2ccccc12,4%,6%,1%,nt,-5%,-3%
CCCCCc1c2c(cc(O)c1C(=O)O)OC(=O)c1cc(C(=O)CCCC)c(OC)cc1O2,79µM*,?,?,nt,?,-7%
COc1ccccc1-c1ccc(/C=C2/C=C(CC(C)C)OC2=O)o1,-23%,?,-25%,25µM*,-21%,-13%
O=C(CNC(=O)c1ccc(-c2ccccc2)cc1)OCc1ccc(Br)cc1,22µM*,110%,-5%[57.1 µM],1%,4%,-2%
SMILES,Pol eta inh,POLI inh,WRN inhibitor,Pol beta inh,FEN1 inh,POLK inh
COc1ccc(CCNC(=O)c2cc(Nc3ccccc3)nc3ccccc23)cc1OC,-7%,79µM*,nt,4%,-7%,-16%[60.1 µM]
CCCCCC#CCC#CCC#CCC#CCCCC(=O)O,nt,nt,nt,1.1µM*,nt,10µM*!
O=C(O)c1ccccc1Nc1ccccc1C(=O)O,-17%,1%[58.9 µM],-4%,8%,-1%,-1%
COc1ccc(Cn2cc3c(-c4ccc(F)cc4)nnc-3c3cc(OC)c(OC)cc32)cc1,-14%,-13%,40%,79µM*,?,-4%
CCc1nn(CCCC(=O)NCc2ccc(OC)c(OC)c2)c(=O)c2cc3occc3n12,nt,8%,nt,2%,17%,3%
O=c1cc(-c2ccc(O)c(O)c2)oc2cc(O)c([C@@H]3O[C@H](CO)[C@@H](O)[C@H](O)[C@H]3O)c(O)c12,?,28µM*,-18%,nt,?,20µM*
C=C1C(=O)OC(CCCCCCCC)C1C(=O)O (stereo not drawn),nt,nt,nt,nt,nt,13%[60.1 µM]
COc1ccc(-c2csc3nc(C(C)(C)C)oc(=O)c23)cc1OC,-28%,9%,7%,-27%,1%,-9%
NCC1OC(OC2C(N)CC(N)[C@@H](O)[C@@H]2OC2O[C@H](CO)[C@@H](O[C@@H]3OC(CN)C(O)C(O)C3N)C2O)C(N)C(O)C1O (stereo partly drawn),nt,nt,nt,nt,nt,3%[60.1 µM]
CN(C)c1ncc2nc(CCc3ccccc3)c(=O)n(Cc3cccs3)c2n1,nt,nt,nt,nt,nt,-7%[60.1 µM]
O=C(N/N=C/c1cccc([N+](=O)[O-])c1)c1cc(-c2ccc3c(c2)OCO3)n[nH]1,18µM*,?,-13%[11.6 µM],-23%,-24%,?
CCOc1c2c(c(-c3ccc4c(c3)OCO4)c3cc(OC)c(OC)cc13)C(=O)OC2,nt,-17%,nt,nt,-1%,11%
CC(=O)O[C@@H]1[C@H]2[C@@H](C[C@@H](C)[C@@H]3C=CC(=O)[C@@]13C)OC(=O)[C@@H]2C,6%,-24%,-3%,1%,4%,6%
CCOc1ccc2nc(N3CCN(C(=O)c4ccc5c(c4)CCCC5)CC3)sc2c1,-6%,9%,nt,-28%,0%,-7%[60.1 µM]
O=C(O)c1cc(-c2ccc(/C=c3\sc4nc5ccc(Br)cc5n4c3=O)o2)ccc1Cl,nt,nt,nt,1.6µM*,nt,nt
Cc1cc(C)nc(S/C=C/C(=O)c2ccccc2F)n1,-4%,4.5µM*,?,-11%,3%,-16%

# Screens deposited in PubChem by National Center for Advancing Translational Sciences (NCATS).
